# High-throughput results deposited in PubChem BioAssay by National Center for Advancing Translational Sciences (NCATS).
# PI5P4K alpha inh: inhibitors of human PI5P4K alpha | PI5P4Kalpha enzyme, ADP-Glo luminescence, 60 min; active compounds read low | max response, % | actives 1.2% (n = 330,000) | AID 652105; active = max response of -50% or lower; inconclusive = between -30% and -50%; inactive = -30% or higher; note: value at the top dose of about 77 µM; % is set by controls: 0 for no effect and ±100 for the full control effect
#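 Controls without substrate or without enzyme flank wells where PI5P4Kalpha converts substrate using 5 microM ATP (final). Incubation lasts 60 minutes at room temperature; ADP formed is read by ADP-Glo luminescence.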
# PLK1 PBD inh: PLK1 (human) polo-box domain binding inhibition; actives 2.8% (n = 360,000); P53350; Potency, µM, for inactives: max response, negative = inhibition, most hits filed as inhibitors; Plk1 PBD binding of FITC phosphopeptide, fluorescence polarization; AID 720504; note: potency is the fitted concentration of half-maximal effect; series mostly up to about 57 µM; % is set by controls: 0 for no effect and ±100 for the full control effect; nearly all actives have a fitted effect of over 65% in size
# KAT2A inh: blocks human GCN5L2 histone acetyltransferase; actives 0.21% (n = 390,000); Potency, µM (titrated, usually from 58.9 µM), for inactives: top-dose activity change, negative = inhibition, most hits filed as inhibitors; Q92830; GCN5L2 HAT assay, ThioGlo1 CoA-SH fluorescence; note: potency is the fitted concentration of half-maximal effect; % is set by controls: 0 for no effect and ±100 for the full control effect
#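 Preincubate 20nM GCN5L2 with compound 15 min, RT → add 50uM ThioGlo1 + 75uM H3(1-25) + 70uM acetyl-CoA → read fluorescence 0 and 20 min. Primary qHTS; fluorescent artifacts likely.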
# BAZ2B block: inhibitors of human BAZ2B bromodomain | Q9UIF8 | AlphaScreen BAZ2B-H3K14Ac peptide displacement | Potency, µM (highest dose often 114 µM), for the others: at the highest dose activity change, negative = inhibition, usual class: inhibitors | actives 4.4% (n = 360,000); note: potency is the fitted concentration of half-maximal effect; % is set by controls: 0 for no effect and ±100 for the full control effect; nearly all actives have a fitted effect of over 60% in size
#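 In this displacement format the biotinylated H3(5-23) peptide acetylated at Lys14 serves as ligand at 50 nM, with BAZ2B at 50 nM in PBS pH 7.4 containing 0.01% Tween-20. Donor and acceptor beads are 10 ug/mL final.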
# HP1b chromo inh: HP1-beta chromodomain-methylated histone interaction inhibition | P83916 | actives 0.56% (n = 390,000) | Potency, µM (highest dose often 114 µM), inactives show top-dose activity change, negative = inhibition, actives largely listed as inhibitors | AID 540317 | AlphaScreen HP1-beta / biotin-H3K9me3 peptide binding; note: potency is the fitted concentration of half-maximal effect; nearly all actives have a fitted effect of over 70% in size
#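 AlphaScreen: HP1-beta (50 nM) preformed 30 min with biotin-H3(1-18)K9me3 peptide (50 nM) in PBS pH 7.4, 0.01% Tween-20. Compound added for 30 min at RT, then streptavidin donor/nickel chelate acceptor beads (10 ug/mL) for 30 min.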
# JMJD2A Tudor inh: blocks the human JMJD2A Tudor domain; O75164; AlphaScreen JMJD2A-Tudor / H3K4me3 peptide binding; actives 4.4% (n = 390,000); Potency, µM (series often up to 114 µM), inactives show top-dose activity change, negative = inhibition, hits mostly inhibitors; note: potency is the fitted concentration of half-maximal effect; % is set by controls: 0 for no effect and ±100 for the full control effect; nearly all actives have a fitted effect of over 50% in size
# Target sequence (O75164 whole entry, looked up, the tested form may be a part): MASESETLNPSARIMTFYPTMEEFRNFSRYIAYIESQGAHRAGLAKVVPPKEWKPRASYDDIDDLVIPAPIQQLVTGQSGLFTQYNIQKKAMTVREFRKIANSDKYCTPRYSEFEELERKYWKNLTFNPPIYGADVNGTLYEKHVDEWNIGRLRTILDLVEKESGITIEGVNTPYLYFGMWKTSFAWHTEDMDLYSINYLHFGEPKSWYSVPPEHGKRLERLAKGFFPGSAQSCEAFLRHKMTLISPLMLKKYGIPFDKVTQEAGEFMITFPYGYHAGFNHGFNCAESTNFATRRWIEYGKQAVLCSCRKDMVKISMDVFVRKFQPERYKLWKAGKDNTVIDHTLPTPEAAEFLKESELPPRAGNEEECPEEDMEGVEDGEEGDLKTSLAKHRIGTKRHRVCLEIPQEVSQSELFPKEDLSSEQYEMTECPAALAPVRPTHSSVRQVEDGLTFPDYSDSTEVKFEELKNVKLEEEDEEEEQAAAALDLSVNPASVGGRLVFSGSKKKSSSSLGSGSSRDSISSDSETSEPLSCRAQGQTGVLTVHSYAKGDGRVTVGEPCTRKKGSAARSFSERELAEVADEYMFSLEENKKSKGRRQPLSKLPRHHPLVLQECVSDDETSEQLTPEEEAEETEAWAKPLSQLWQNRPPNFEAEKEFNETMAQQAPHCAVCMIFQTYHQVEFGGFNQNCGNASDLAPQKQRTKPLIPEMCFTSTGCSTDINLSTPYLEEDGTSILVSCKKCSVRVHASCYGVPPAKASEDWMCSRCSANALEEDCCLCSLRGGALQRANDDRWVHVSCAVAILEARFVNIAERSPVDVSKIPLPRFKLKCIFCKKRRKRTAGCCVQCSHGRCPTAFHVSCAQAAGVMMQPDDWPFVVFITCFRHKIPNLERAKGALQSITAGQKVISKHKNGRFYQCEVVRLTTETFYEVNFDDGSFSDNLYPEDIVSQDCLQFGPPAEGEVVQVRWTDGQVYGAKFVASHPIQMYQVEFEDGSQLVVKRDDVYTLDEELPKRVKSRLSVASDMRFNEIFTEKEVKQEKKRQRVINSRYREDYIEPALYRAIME
# Numbers without * were called inactive; ? = inconclusive; nt = no result shown; [ ] = another dose, or the depositor's remark. The list is not random: actives were taken first. Their share in the collection is about 7%. Unless noted, calls come from the whole dose curve; as a rule, active = well fitted curve in the direction sought with a large enough effect; inconclusive = small, poorly fitted or top-dose-only effect, or another doubt; inactive = no such curve, though single readings can be large; an effect the other way counts as inactive or inconclusive.
SMILES,PI5P4K alpha inh,PLK1 PBD inh,KAT2A inh,BAZ2B block,HP1b chromo inh,JMJD2A Tudor inh
Cn1c(=O)[nH]c(=O)c2c1nc(SCC(=O)O)n2CCCc1ccccc1,-6,-29%,18%,-11%,26%,-11%
COc1ccc(-c2cc(C(F)(F)F)nc(-n3nc(C(F)(F)F)cc3C)n2)cc1,nt,nt,-1%,32%,110%,33%
O=C(COC(=O)CSc1ccc([N+](=O)[O-])cc1)NCCCc1ccccc1,?,8.4µM*,-7%,?,-14%,?
O=S(=O)(Nc1cccc2cccnc12)c1cccc2ccccc12,nt,nt,nt,nt,34%,-16%
Cn1nc([N+](=O)[O-])c(C(C#N)c2ccccn2)c(Cl)c1=O (stereo unspecified),-3,30µM*,-10%,-36%,10%,-27%
CCOC(=O)[C@H](CCc1ccccc1)N[C@@H](C)C(=O)N1[C@H](C(=O)O)C[C@H]2CCC[C@@H]21,nt,nt,6%[21.4 µM],nt,nt,nt
COc1cc(C2CC(=O)Oc3c2c(=O)n(C)c2ccccc32)cc(OC)c1OC (stereo unspecified),-9,?,1%,50µM*,?,-19%
COC(=O)c1ccc(NC(=O)C(C)Sc2nc(=O)cc(N)n2CCc2ccccc2)cc1 (stereo unspecified),nt,nt,-11%,?,18%,-13%
COc1ccc(NC(=O)c2cc(-c3ccc(C)o3)nc3ccccc23)cc1OC,-53*,?,-22%,-31%,-14%,56µM*
O=C(O)CN1C(=O)/C(=C\c2cc(Br)ccc2OCc2ccc([N+](=O)[O-])cc2)SC1=S,-71*,21µM*,-22%,45µM*,-38%,56µM*
COc1ccc(S(=O)(=O)N2CCC(C(=O)NCc3ccncc3)CC2)cc1OC,-11,-6%,-6%,-12%,42%,5%
CN(C)CCOC(=O)c1ccc2[nH]c3c(c2c1)CSCC3,-10,30µM*,-8%,-24%,?,-31%
O=C(OCCN1CCOCC1)c1ccc(OCCN2CCOCC2)cc1,-1,-4%,1%,-37%,16%,?
Cc1ccc(C(=O)Nc2nc(-c3ccccn3)cs2)o1,-24,-22%,-6%,18µM*,27%,50µM*
N=C1/C(=C/c2ccco2)C(=O)N=C2SC(CC(=O)N3CCCC3)=NN12,-28,?,-28%,?,-4%,79µM*
O=C(N/N=C/c1cc(Cl)c(O)c(Cl)c1)c1cc2c(ccc3ccccc32)o1,-77*,24µM*,?,56µM*,-2%,?
O=C(CCN1CCC(c2ccc(Cl)s2)=N1)c1ccc(Cl)s1,4,-9%,-3%,0%,26%,-14%
O=C(Nc1ccc2[nH]c(=S)sc2c1)c1ccccc1,-68*,?,1%,-37%,-5%,-32%
S=c1nc(-c2csc3c2CCCC3)[nH][nH]1,?,27µM*,-10%,-3%,?,?
COC(=O)c1ccc(/C=N/N2CCN(Cc3ccccc3Cl)CC2)cc1,2,3%,0%,-27%,-18%,8.9µM*
CCSc1nnc(SCC(=O)c2c(N)n(C)c(=O)n(C)c2=O)s1,-2,-2%,-5%,6%,12%,-10%
CCOC(=O)c1c(C)[nH]c(CCC(=O)NC(C)c2ccccc2)c1C (stereo unspecified),nt,nt,1%,-3%,18%[57 µM],-13%
C(=Nc1ccc(Nc2ccccc2)cc1)c1ccc2ccccc2c1,7,0%,0%,35µM*,?,?
O=C(CC(=O)c1ccccn1)c1ccccc1,0,-5%,nt,nt,36%,25µM*
COc1cc(CNCc2ccccn2)ccc1OCc1ccc(Cl)c(Cl)c1,2,-12%,-1%,?,14%,?
SMILES,PI5P4K alpha inh,PLK1 PBD inh,KAT2A inh,BAZ2B block,HP1b chromo inh,JMJD2A Tudor inh
Cc1cc(N2CCCC2)ccc1/C=C1/C(=O)N(C)C(=S)N1C,-2,9%,-8%,1.6µM*,?,?
O=c1ccccn1Cc1c(F)cccc1Cl,?,3.4µM*,-1%,?,?,?
Cn1nc(C(F)(F)F)c(-c2ccccc2)c1NC(=O)c1nccnc1C(=O)O,0,0%,-7%,79µM*,35%,?
N=c1c[n+](N2CCOCC2)[n-]o1,1,?,-11%,50µM*,2%,56µM*
CCOc1cc(C=NN2CCCCCC2)ccc1O,-2,-2%,nt,nt,?,50µM*
CCOc1ccc(-n2c(SCC(=O)Nc3cccc(Cl)c3)nc3c(oc4ccccc43)c2=O)cc1,nt,nt,-3%,2%,14%,-18%
COc1ccc(CNc2ccc(Cl)cc2)cc1Cn1ccnc1,-4,-3%,1%,25µM*,?,50µM*
COc1ccc(-n2nc3c(N4CCCC(C(=O)NCc5ccc(C)cc5)C4)nnc(C)c3c2C)cc1 (stereo unspecified),nt,nt,-6%,50µM*,14%,56µM*
Cc1ccc(CSc2nnc(-c3cccc(S(=O)(=O)N4CCOCC4)c3)n2C2CCCC2)cc1,8,-6%,-10%,-9%,?,-22%
O=C(Nc1ccccc1Cl)c1ccccc1CC(O)(c1ccccc1)c1ccccc1,1,3%,nt,nt,nt,nt
CC(O)C1CCC2C3CCC4CC(O)CCC4(C)C3CCC12C (stereo unspecified),nt,nt,2%,nt,nt,nt
CSc1ccccc1NC(=O)c1cc2c(=O)n3ccccc3nc2s1,-16,-5%,?,-4%,9%,-24%
C#CCOCCOCCOCCNc1nc(N2CCN(C(=O)CCCCCCCCCCNC(=O)[C@H](CCCCN)n3cc(C[C@@H](C)CC)nn3)CC2)nc(N2CCN(C(=O)CCCCCCCCCCNC(=O)[C@H](CCCN=C(N)N)n3cc(C[C@@H](C)CC)nn3)CC2)n1,-90*,9%,-13%,50µM*,50µM*,35µM*
COc1ccc(N2CC3=C(C2=O)C(c2ccc(O)c(OC)c2)NC(=O)N3C)cc1 (stereo unspecified),nt,nt,-2%,-18%,24%,-6%
CCN(C(=O)CN1C(=O)S/C(=C\c2ccc(F)cc2)C1=O)C1CCS(=O)(=O)C1 (stereo unspecified),6,30µM*,-10%,3%,-13%,-29%
CN1CCN(c2ccc(NC(=O)c3ccc(-c4ccc(Cl)cc4)o3)cc2)CC1,-12,-3%,-7%,8.9µM*,-18%,?
Cn1cc(Br)c(C(=O)NC(=S)Nc2ccc(S(N)(=O)=O)cc2)n1,3,?,-4%,-14%,-2%,-7%[11.4 µM]
C[C@@H]1CN([C@H](C)CO)C(=O)CCCn2cc(nn2)CO[C@H]1CN(C)C(=O)OCc1ccccc1,9,?,nt,nt,nt,nt
CCOc1ccc(S(=O)(=O)N2CCCCC2)cc1NC(=O)Cc1cccs1,-26,-11%,-17%,2%,10%,-17%
CCN(CC)c1ccc2cc(C(C)=O)c(=O)oc2c1,0,52%,-6%,38%,96%,69%
Cc1ccc2c(=O)c(C(=O)c3cccc(Cl)c3)cn(CC(=O)NC3CCCCC3)c2n1,nt,nt,-4%,0%,78%,-12%
O=C1CCc2cc(S(=O)(=O)Nc3ccc(F)c(Cl)c3)ccc2N1,nt,nt,nt,nt,nt,1%
CSC(=S)N/N=C(\C)c1ccc(Br)cc1,0,?,-3%,?,?,?
